Data as given in paper PMC11006913.
Numbering of substitutions follows the chain as printed.

Key:
Assay in all cases: PBM; 200 nM protein, PBS
Conditions in all cases: dsDNA, one strand shown
[1] = target: HOXB4 (Homo sapiens, UniProt P17483 148-234)
[2] = target: T1, VENTX (Homo sapiens, UniProt O95231 78-163, R121Q)
T1 sequence: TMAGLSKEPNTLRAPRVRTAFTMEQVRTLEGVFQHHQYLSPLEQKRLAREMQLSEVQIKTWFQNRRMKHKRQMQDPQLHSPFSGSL

[3] = target: HOXA4 (Homo sapiens, UniProt Q00056 201-287, W262R)
[4] = target: PRRX1 (Homo sapiens, UniProt P54821 80-166, F113S)
[5] = target: T2, VENTX (Homo sapiens, UniProt O95231 78-163, Y115F)
T2 sequence: T1 sequence with Y38F, Q44R

[6] = target: HOXB6 (Homo sapiens, UniProt P17509 132-218, K202E)
[7] = target: HOXA2 (Homo sapiens, UniProt O43364 129-215, R185T)
[8] = target: HOXA4 (Homo sapiens, UniProt Q00056 201-287, R217L)
[9] = target: HOXB4 (Homo sapiens, UniProt P17483 148-234, V174I)
[10] = target: MSX2 (Homo sapiens, UniProt P35548 130-214, R199I)
[11] = target: T3, PAX4 (Homo sapiens, UniProt O43316 9-242, R200Q)
T3 sequence: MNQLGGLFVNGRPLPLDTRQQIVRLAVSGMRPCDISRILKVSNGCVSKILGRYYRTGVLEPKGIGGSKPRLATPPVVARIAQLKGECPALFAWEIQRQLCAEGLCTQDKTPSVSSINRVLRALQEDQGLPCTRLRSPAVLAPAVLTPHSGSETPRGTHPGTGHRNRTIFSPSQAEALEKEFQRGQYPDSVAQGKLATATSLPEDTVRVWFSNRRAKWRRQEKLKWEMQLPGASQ

[12] = target: T4, PAX4 (Homo sapiens, UniProt O43316 9-242, F177V)
T4 sequence: T3 sequence with F169V, Q192R

[13] = target: HOXA4 (Homo sapiens, UniProt Q00056 201-287)
[14] = target: MSX2 (Homo sapiens, UniProt P35548 130-214)
[15] = target: T5, PAX4 (Homo sapiens, UniProt O43316 9-242, F177Y)
T5 sequence: T3 sequence with F169Y, Q192R

[16] = target: MSX2 (Homo sapiens, UniProt P35548 130-214, F161Y)
[17] = target: VAX1 (Homo sapiens, UniProt Q5SQQ9 86-172, T142I)
[18] = target: HOXA4 (Homo sapiens, UniProt Q00056 201-287, W262F)
[19] = target: PRRX1 (Homo sapiens, UniProt P54821 80-166)
[20] = target: VAX1 (Homo sapiens, UniProt Q5SQQ9 86-172, K157R)
Sequence of VAX1 (Homo sapiens, UniProt Q5SQQ9 86-172, K157R) (Q5SQQ9 86-172 K157R): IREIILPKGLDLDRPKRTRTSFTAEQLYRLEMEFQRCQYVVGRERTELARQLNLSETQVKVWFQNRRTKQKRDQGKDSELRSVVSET

Sequence of PRRX1 (Homo sapiens, UniProt P54821 80-166) (P54821 80-166): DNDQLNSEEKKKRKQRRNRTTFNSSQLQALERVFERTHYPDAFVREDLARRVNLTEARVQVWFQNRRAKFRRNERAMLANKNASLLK
Sequence of PRRX1 (Homo sapiens, UniProt P54821 80-166, F113S) (P54821 80-166 F113S): as the sequence (P54821 80-166) above, with F34S counted along it
Sequence of HOXA4 (Homo sapiens, UniProt Q00056 201-287, R217L) (Q00056 201-287 R217L): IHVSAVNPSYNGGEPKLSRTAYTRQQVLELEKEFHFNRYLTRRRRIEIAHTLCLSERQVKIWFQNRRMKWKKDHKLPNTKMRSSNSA
Sequence of HOXA4 (Homo sapiens, UniProt Q00056 201-287) (Q00056 201-287): as the sequence (Q00056 201-287 R217L) above, with L17R counted along it
Sequence of MSX2 (Homo sapiens, UniProt P35548 130-214, R199I) (P35548 130-214 R199I): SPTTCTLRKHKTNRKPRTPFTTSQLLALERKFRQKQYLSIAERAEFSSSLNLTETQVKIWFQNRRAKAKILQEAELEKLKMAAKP
Sequence of HOXB4 (Homo sapiens, UniProt P17483 148-234, V174I) (P17483 148-234 V174I): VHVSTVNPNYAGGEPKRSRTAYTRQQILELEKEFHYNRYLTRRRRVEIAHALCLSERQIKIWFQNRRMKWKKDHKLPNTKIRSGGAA
Sequence of MSX2 (Homo sapiens, UniProt P35548 130-214) (P35548 130-214): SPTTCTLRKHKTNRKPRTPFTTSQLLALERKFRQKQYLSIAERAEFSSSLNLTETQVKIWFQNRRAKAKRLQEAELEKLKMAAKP
Sequence of HOXB6 (P17509 132-218 K202E): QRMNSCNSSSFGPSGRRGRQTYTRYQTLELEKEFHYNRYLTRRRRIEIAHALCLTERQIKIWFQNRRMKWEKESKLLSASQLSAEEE
Sequence of HOXB4 (Homo sapiens, UniProt P17483 148-234) (P17483 148-234): as the sequence (P17483 148-234 V174I) above, with I27V counted along it
Sequence of HOXA4 (Homo sapiens, UniProt Q00056 201-287, W262R) (Q00056 201-287 W262R): as the sequence (Q00056 201-287 R217L) above, with L17R, W62R counted along it
Sequence of HOXA4 (Homo sapiens, UniProt Q00056 201-287, W262F) (Q00056 201-287 W262F): as the sequence (Q00056 201-287 R217L) above, with L17R, W62F counted along it
Sequence of HOXA2 (O43364 129-215 R185T): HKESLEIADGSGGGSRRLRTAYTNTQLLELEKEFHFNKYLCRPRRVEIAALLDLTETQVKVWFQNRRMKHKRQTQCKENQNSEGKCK
Sequence of MSX2 (Homo sapiens, UniProt P35548 130-214, F161Y) (P35548 130-214 F161Y): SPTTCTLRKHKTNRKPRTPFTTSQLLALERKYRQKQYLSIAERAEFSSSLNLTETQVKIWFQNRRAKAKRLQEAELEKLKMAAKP
Sequence of VAX1 (Homo sapiens, UniProt Q5SQQ9 86-172, T142I) (Q5SQQ9 86-172 T142I): as the sequence (Q5SQQ9 86-172 K157R) above, with T57I, R72K counted along it

GATAATTA
binding signal [1]: 13.8 upbm affinity estimate (log intensity, higher = more binding, comparable within an allelic series) | binding signal [2]: 12.5 upbm affinity estimate (log intensity, higher = more binding, comparable within an allelic series) | binding signal [3]: 11 upbm affinity estimate (log intensity, higher = more binding, comparable within an allelic series) | binding signal [4]: 12 upbm affinity estimate (log intensity, higher = more binding, comparable within an allelic series) | binding signal [5]: 12.3 upbm affinity estimate (log intensity, higher = more binding, comparable within an allelic series) | binding signal [6]: 10.2 upbm affinity estimate (log intensity, higher = more binding, comparable within an allelic series) | binding signal [7]: 13.9 upbm affinity estimate (log intensity, higher = more binding, comparable within an allelic series) | binding signal [8]: 13.1 upbm affinity estimate (log intensity, higher = more binding, comparable within an allelic series) | binding signal [9]: 14.5 upbm affinity estimate (log intensity, higher = more binding, comparable within an allelic series) | binding signal [10]: 13.3 upbm affinity estimate (log intensity, higher = more binding, comparable within an allelic series) | binding signal [11]: 12.4 upbm affinity estimate (log intensity, higher = more binding, comparable within an allelic series) | binding signal [12]: 10.8 upbm affinity estimate (log intensity, higher = more binding, comparable within an allelic series) | binding signal [13]: 14.3 upbm affinity estimate (log intensity, higher = more binding, comparable within an allelic series) | binding signal [14]: 14.1 upbm affinity estimate (log intensity, higher = more binding, comparable within an allelic series) | binding signal [15]: 11.3 upbm affinity estimate (log intensity, higher = more binding, comparable within an allelic series) | binding signal [16]: 13.7 upbm affinity estimate (log intensity, higher = more binding, comparable within an allelic series) | binding signal [17]: 13.8 upbm affinity estimate (log intensity, higher = more binding, comparable within an allelic series) | binding signal [18]: 12.6 upbm affinity estimate (log intensity, higher = more binding, comparable within an allelic series) | binding signal [19]: 13.7 upbm affinity estimate (log intensity, higher = more binding, comparable within an allelic series) | binding signal [20]: 13.7 upbm affinity estimate (log intensity, higher = more binding, comparable within an allelic series)

GCAATTAA
binding signal [1]: 13.2 upbm affinity estimate (log intensity, higher = more binding, comparable within an allelic series) | binding signal [2]: 12.2 upbm affinity estimate (log intensity, higher = more binding, comparable within an allelic series) | binding signal [3]: 10.6 upbm affinity estimate (log intensity, higher = more binding, comparable within an allelic series) | binding signal [4]: 11.1 upbm affinity estimate (log intensity, higher = more binding, comparable within an allelic series) | binding signal [5]: 11.9 upbm affinity estimate (log intensity, higher = more binding, comparable within an allelic series) | binding signal [6]: 10.1 upbm affinity estimate (log intensity, higher = more binding, comparable within an allelic series) | binding signal [7]: 13.2 upbm affinity estimate (log intensity, higher = more binding, comparable within an allelic series) | binding signal [8]: 12.4 upbm affinity estimate (log intensity, higher = more binding, comparable within an allelic series) | binding signal [9]: 13.9 upbm affinity estimate (log intensity, higher = more binding, comparable within an allelic series) | binding signal [10]: 13.2 upbm affinity estimate (log intensity, higher = more binding, comparable within an allelic series) | binding signal [11]: 12 upbm affinity estimate (log intensity, higher = more binding, comparable within an allelic series) | binding signal [13]: 13.9 upbm affinity estimate (log intensity, higher = more binding, comparable within an allelic series) | binding signal [14]: 14.1 upbm affinity estimate (log intensity, higher = more binding, comparable within an allelic series) | binding signal [16]: 13.7 upbm affinity estimate (log intensity, higher = more binding, comparable within an allelic series) | binding signal [17]: 13.2 upbm affinity estimate (log intensity, higher = more binding, comparable within an allelic series) | binding signal [18]: 11.8 upbm affinity estimate (log intensity, higher = more binding, comparable within an allelic series) | binding signal [19]: 13.2 upbm affinity estimate (log intensity, higher = more binding, comparable within an allelic series) | binding signal [20]: 12.9 upbm affinity estimate (log intensity, higher = more binding, comparable within an allelic series)

AAATTAAT
binding signal [1]: 12.9 upbm affinity estimate (log intensity, higher = more binding, comparable within an allelic series) | binding signal [3]: 10.6 upbm affinity estimate (log intensity, higher = more binding, comparable within an allelic series) | binding signal [4]: 11.2 upbm affinity estimate (log intensity, higher = more binding, comparable within an allelic series) | binding signal [6]: 10.1 upbm affinity estimate (log intensity, higher = more binding, comparable within an allelic series) | binding signal [8]: 12.1 upbm affinity estimate (log intensity, higher = more binding, comparable within an allelic series) | binding signal [9]: 13.6 upbm affinity estimate (log intensity, higher = more binding, comparable within an allelic series) | binding signal [10]: 12.2 upbm affinity estimate (log intensity, higher = more binding, comparable within an allelic series) | binding signal [11]: 12.4 upbm affinity estimate (log intensity, higher = more binding, comparable within an allelic series) | binding signal [12]: 10.7 upbm affinity estimate (log intensity, higher = more binding, comparable within an allelic series) | binding signal [13]: 13.6 upbm affinity estimate (log intensity, higher = more binding, comparable within an allelic series) | binding signal [14]: 13.4 upbm affinity estimate (log intensity, higher = more binding, comparable within an allelic series) | binding signal [15]: 11.2 upbm affinity estimate (log intensity, higher = more binding, comparable within an allelic series) | binding signal [16]: 13.1 upbm affinity estimate (log intensity, higher = more binding, comparable within an allelic series) | binding signal [17]: 12.5 upbm affinity estimate (log intensity, higher = more binding, comparable within an allelic series) | binding signal [18]: 11.5 upbm affinity estimate (log intensity, higher = more binding, comparable within an allelic series) | binding signal [19]: 13.3 upbm affinity estimate (log intensity, higher = more binding, comparable within an allelic series) | binding signal [20]: 12.4 upbm affinity estimate (log intensity, higher = more binding, comparable within an allelic series)

ACCAATTA
binding signal [2]: 12.2 upbm affinity estimate (log intensity, higher = more binding, comparable within an allelic series) | binding signal [4]: 11.5 upbm affinity estimate (log intensity, higher = more binding, comparable within an allelic series) | binding signal [5]: 11.8 upbm affinity estimate (log intensity, higher = more binding, comparable within an allelic series) | binding signal [6]: 9.84 upbm affinity estimate (log intensity, higher = more binding, comparable within an allelic series) | binding signal [7]: 12.8 upbm affinity estimate (log intensity, higher = more binding, comparable within an allelic series) | binding signal [9]: 13.6 upbm affinity estimate (log intensity, higher = more binding, comparable within an allelic series) | binding signal [10]: 13.4 upbm affinity estimate (log intensity, higher = more binding, comparable within an allelic series) | binding signal [11]: 12.1 upbm affinity estimate (log intensity, higher = more binding, comparable within an allelic series) | binding signal [12]: 10.5 upbm affinity estimate (log intensity, higher = more binding, comparable within an allelic series) | binding signal [14]: 14.2 upbm affinity estimate (log intensity, higher = more binding, comparable within an allelic series) | binding signal [15]: 10.8 upbm affinity estimate (log intensity, higher = more binding, comparable within an allelic series) | binding signal [16]: 13.8 upbm affinity estimate (log intensity, higher = more binding, comparable within an allelic series) | binding signal [17]: 12.4 upbm affinity estimate (log intensity, higher = more binding, comparable within an allelic series) | binding signal [19]: 13.6 upbm affinity estimate (log intensity, higher = more binding, comparable within an allelic series) | binding signal [20]: 12.7 upbm affinity estimate (log intensity, higher = more binding, comparable within an allelic series)

CAATTAAA
binding signal [2]: 11.7 upbm affinity estimate (log intensity, higher = more binding, comparable within an allelic series) | binding signal [3]: 10.5 upbm affinity estimate (log intensity, higher = more binding, comparable within an allelic series) | binding signal [4]: 11.2 upbm affinity estimate (log intensity, higher = more binding, comparable within an allelic series) | binding signal [5]: 11.4 upbm affinity estimate (log intensity, higher = more binding, comparable within an allelic series) | binding signal [6]: 10 upbm affinity estimate (log intensity, higher = more binding, comparable within an allelic series) | binding signal [7]: 12.6 upbm affinity estimate (log intensity, higher = more binding, comparable within an allelic series) | binding signal [8]: 12.1 upbm affinity estimate (log intensity, higher = more binding, comparable within an allelic series) | binding signal [10]: 13.1 upbm affinity estimate (log intensity, higher = more binding, comparable within an allelic series) | binding signal [13]: 13.6 upbm affinity estimate (log intensity, higher = more binding, comparable within an allelic series) | binding signal [14]: 14 upbm affinity estimate (log intensity, higher = more binding, comparable within an allelic series) | binding signal [16]: 13.7 upbm affinity estimate (log intensity, higher = more binding, comparable within an allelic series) | binding signal [17]: 12.7 upbm affinity estimate (log intensity, higher = more binding, comparable within an allelic series) | binding signal [18]: 11.3 upbm affinity estimate (log intensity, higher = more binding, comparable within an allelic series) | binding signal [19]: 13.3 upbm affinity estimate (log intensity, higher = more binding, comparable within an allelic series) | binding signal [20]: 12.8 upbm affinity estimate (log intensity, higher = more binding, comparable within an allelic series)
